Reference: PubChem BioAssay (Tox21)
Where “and” joins values, the source holds several entries; their conditions need not be identical. Equal values may be shown once. Records with an inconclusive call do not appear. Where a call stands in place of a potency, no number is given. More than one record can exist for a structure, and the calls need not agree. Calls of active or inactive are those of the source. Calls come from the whole dose curve; as a rule, active = well fitted curve in the direction sought with a large enough effect in the repeat runs; inconclusive = weak or mixed curves; inactive = no such curve, though single readings can be large; an effect the other way counts as inactive or inconclusive.

Assays:
[1] = molecular target: Cytochrome P450 2C19 (Homo sapiens) (UniProt P33261); assay: Cytochrome P450 Family 2 Subfamily C Member 19 (CYP2C19) small molecule antagonists: luciferase reporter qHTS assay (AID 1671197); note: nearly all actives have a fitted effect of over 65% in size; for activity change, negative = inhibition: series mostly up to about 120 µM
In short: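 P450-Glo CYP2C19 screening system; proluciferin substrate; DMSO compound stocks; 10 min RT preincubation; NADPH regeneration, 1 h at 37C; luciferin detection reagent, 20 min RT; luminescence as RLU.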

[2] = molecular target: Cytochrome P450 2C9 (Homo sapiens) (UniProt P11712); assay: Cytochrome P450 Family 2 Subfamily C Member 9 (CYP2C9) small molecule antagonists: luciferase reporter qHTS assay (AID 1671198); note: nearly all actives have a fitted effect of over 50% in size; for activity change, negative = inhibition: series mostly up to about 120 µM
In short: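 P450-Glo proluciferin substrate with CYP2C9 enzyme; 10 min RT preincubation, then NADPH regeneration 1 h at 37C; luciferin detection reagent 20 min RT, luminescence in relative luminescence units.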

[3] = molecular target: Cytochrome P450 1A2 (Homo sapiens) (UniProt P05177); assay: Cytochrome P450 Family 1 Subfamily A Member 2 (CYP1A2) small molecule antagonists: luciferase reporter qHTS assay (AID 1671199); note: nearly all actives have a fitted effect of over 50% in size; for activity change, negative = inhibition: series mostly up to about 120 µM
In short: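 Steps: enzyme-substrate mix dispensed; test compounds and furafylline control pinned in; 10 min room temperature; NADPH regeneration solution added, 1 h; reaction stopped with luciferin detection reagent; luminescence read after 20 min.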

[4] = molecular target: Voltage-gated inwardly rectifying potassium channel KCNH2 (Homo sapiens) (UniProt Q12809); assay: Human Ether-a-go-go-Related Gene (hERG) channel small molecule antagonists: fluorescence cell-based qHTS assay (AID 1671200); note: nearly all actives have a fitted effect of over 50% in size;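 for activity change, negative = inhibition: hERG-expressing U2OS cells given a thallium stimulus after FluxOR II dye loading; series mostly up to about 77 µM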
In short: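 Channel function was assessed by thallium flux. Cells seeded the previous day and kept at 37 C took up FluxOR II dye over 1 h in the dark at room temperature, then sat another 10 min before stimulation.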

[5] = molecular target: Cytochrome P450 3A4 (Homo sapiens) (UniProt P08684); assay: Cytochrome P450 Family 3 Subfamily A Member 4 (CYP3A4) small molecule antagonists: luciferase reporter qHTS assay (AID 1671201); note: nearly all actives have a fitted effect of over 50% in size; for activity change, negative = inhibition: series mostly up to about 120 µM
In short: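 Compounds in DMSO were pin-transferred onto CYP3A4 enzyme-substrate mix and held 10 min at room temperature. NADPH regenerating solution started the reaction for 1 h; luciferin detection reagent stopped it, and luminescence was read after 20 min.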
Potency is the fitted concentration of half-maximal effect.

Chain of Cytochrome P450 3A4 (Homo sapiens) (P08684 whole entry, looked up): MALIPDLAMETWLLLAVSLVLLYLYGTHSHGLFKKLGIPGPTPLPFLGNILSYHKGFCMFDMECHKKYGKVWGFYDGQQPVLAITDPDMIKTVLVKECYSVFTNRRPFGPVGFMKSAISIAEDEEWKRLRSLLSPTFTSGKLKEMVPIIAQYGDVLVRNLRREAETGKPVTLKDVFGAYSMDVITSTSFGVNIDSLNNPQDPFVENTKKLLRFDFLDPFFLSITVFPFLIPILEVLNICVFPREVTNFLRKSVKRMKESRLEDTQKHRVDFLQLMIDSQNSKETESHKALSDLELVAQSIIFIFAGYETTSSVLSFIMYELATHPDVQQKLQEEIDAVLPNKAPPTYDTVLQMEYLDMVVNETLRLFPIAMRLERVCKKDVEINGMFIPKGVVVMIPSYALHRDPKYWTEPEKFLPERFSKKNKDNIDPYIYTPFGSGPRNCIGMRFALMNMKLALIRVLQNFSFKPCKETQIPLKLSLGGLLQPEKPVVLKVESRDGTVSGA
Chain of Cytochrome P450 2C19 (Homo sapiens) (P33261 whole entry, looked up): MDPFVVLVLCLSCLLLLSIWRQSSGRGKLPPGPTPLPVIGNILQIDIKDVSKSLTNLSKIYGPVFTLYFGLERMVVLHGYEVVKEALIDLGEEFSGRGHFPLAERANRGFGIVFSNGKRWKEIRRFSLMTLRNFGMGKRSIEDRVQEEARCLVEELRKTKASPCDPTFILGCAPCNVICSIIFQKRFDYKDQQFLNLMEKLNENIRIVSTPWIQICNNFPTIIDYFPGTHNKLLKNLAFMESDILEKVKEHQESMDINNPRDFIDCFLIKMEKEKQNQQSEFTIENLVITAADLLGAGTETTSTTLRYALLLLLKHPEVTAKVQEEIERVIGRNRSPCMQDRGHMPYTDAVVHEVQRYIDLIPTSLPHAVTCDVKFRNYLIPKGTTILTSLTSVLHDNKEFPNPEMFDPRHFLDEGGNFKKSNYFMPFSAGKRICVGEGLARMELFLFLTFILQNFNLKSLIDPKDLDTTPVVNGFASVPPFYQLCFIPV
Chain of Cytochrome P450 2C9 (Homo sapiens) (P11712 whole entry, looked up): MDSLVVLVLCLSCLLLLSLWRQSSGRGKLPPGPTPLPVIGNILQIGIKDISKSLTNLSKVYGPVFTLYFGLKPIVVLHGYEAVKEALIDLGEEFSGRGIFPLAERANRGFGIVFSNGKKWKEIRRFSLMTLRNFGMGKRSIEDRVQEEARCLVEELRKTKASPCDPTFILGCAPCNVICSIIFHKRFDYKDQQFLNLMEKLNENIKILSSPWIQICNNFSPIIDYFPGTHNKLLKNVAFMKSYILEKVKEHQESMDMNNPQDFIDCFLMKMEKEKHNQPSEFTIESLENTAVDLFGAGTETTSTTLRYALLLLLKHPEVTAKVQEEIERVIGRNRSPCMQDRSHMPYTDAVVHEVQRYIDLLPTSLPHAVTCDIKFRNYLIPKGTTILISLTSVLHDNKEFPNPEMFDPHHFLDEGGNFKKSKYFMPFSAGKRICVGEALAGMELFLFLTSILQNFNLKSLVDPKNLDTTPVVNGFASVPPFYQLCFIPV
Chain of Voltage-gated inwardly rectifying potassium channel KCNH2 (Homo sapiens) (Q12809 whole entry, looked up): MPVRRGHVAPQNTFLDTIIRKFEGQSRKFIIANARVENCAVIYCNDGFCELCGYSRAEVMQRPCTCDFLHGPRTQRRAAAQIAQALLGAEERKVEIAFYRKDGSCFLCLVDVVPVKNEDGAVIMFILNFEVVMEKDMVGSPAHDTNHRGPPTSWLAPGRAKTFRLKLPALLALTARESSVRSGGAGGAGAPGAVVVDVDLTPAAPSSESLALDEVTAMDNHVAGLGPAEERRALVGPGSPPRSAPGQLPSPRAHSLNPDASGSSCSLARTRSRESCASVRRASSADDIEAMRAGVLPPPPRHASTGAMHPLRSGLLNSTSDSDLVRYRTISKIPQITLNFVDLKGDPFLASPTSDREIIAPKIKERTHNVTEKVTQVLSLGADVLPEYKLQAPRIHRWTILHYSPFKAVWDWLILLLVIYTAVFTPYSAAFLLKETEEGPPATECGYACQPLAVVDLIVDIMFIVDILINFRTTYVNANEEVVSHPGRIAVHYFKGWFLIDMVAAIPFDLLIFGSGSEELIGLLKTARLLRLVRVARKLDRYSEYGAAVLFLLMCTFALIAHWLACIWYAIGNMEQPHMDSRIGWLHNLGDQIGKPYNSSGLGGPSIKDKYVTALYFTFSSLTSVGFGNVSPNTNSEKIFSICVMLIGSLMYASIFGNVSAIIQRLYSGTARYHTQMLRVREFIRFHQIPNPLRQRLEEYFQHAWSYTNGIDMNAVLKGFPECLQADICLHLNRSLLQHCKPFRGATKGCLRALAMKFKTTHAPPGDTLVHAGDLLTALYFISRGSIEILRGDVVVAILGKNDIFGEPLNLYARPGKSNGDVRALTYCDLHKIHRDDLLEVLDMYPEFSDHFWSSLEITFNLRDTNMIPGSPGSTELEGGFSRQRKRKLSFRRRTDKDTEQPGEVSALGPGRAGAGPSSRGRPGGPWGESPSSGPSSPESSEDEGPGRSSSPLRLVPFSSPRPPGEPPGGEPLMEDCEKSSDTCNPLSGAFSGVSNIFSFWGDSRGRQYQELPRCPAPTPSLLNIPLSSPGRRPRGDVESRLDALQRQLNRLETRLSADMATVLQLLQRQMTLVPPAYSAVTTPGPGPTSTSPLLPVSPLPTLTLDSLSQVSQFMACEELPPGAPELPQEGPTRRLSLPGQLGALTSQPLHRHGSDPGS
Chain of Cytochrome P450 1A2 (Homo sapiens) (P05177 whole entry, looked up): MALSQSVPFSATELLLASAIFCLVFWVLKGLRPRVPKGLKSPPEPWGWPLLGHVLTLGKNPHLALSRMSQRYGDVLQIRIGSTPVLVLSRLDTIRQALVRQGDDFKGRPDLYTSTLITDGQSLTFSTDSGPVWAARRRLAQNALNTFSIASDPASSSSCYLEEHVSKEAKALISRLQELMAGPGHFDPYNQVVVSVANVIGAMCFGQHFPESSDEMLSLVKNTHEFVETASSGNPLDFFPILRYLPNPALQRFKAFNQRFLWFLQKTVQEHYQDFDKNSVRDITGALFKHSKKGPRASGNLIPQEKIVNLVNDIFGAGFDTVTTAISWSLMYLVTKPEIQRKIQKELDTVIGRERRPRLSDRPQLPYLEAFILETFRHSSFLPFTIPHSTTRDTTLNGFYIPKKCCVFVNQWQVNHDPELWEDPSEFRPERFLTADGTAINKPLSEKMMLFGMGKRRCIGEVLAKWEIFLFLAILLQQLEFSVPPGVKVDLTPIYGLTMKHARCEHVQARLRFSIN

Row | Structure (SMILES) | Potency [1] | Potency [2] | Potency [3] | Potency [4] | Potency [5] | activity change, negative = inhibition [2]
1 | Cc1ccc(C(C)C)cc1 | inactive | inactive | inactive | inactive |  | 
2 | COc1cc(NC(=O)CC(C)=O)c(OC)cc1Cl | 40.1 µM (active) and 39.9 µM (active) | 40.1 µM (active) and 39.9 µM (active) | 3.57 µM (active) and 5.64 µM (active) | inactive | 14.2 µM (active) and 15.9 µM (active) | 
3 | COc1ccc2cc3[n+](cc2c1OC)CCc1cc2c(cc1-3)OCO2 | 20.2 µM (active) and inactive | inactive | 25.4 µM (active) and 14.4 µM (active) | inactive |  | 
4 | Cc1cccc(C)c1[N+](=O)[O-] |  | inactive | inactive | inactive |  | 
5 | CCCCCCC(=O)O |  | inactive | inactive | inactive |  | 
6 | c1cnc2c(c1)ccc1cccnc12 | 10.1 µM (active) and 8.94 µM (active) and 10 µM (active) | 8.94 µM (active) | 10.1 µM (active) and 14.2 µM (active) and 11.2 µM (active) | inactive | inactive | 
7 | CC1=CC(=O)CC(C)(C)C1 | 18.4 µM (active) and inactive | inactive | 36.6 µM (active) and inactive | inactive | inactive | 
8 | Cc1ccncc1 |  | inactive | inactive | inactive |  | 
9 | CC(CN1c2ccccc2Sc2ccccc21)N(C)C (stereo not given) | 8.05 µM (active) and 10 µM (active) and 7.76 µM (active) |  |  | 22.1 µM (active) and 21.9 µM (active) and 21.3 µM (active) | inactive | 
10 | CC(C=O)Cc1ccc(C(C)(C)C)cc1 (stereo not given) | inactive | 56.4 µM (active) | inactive | inactive | inactive | 
11 | CC(C)=CCC/C(C)=C/C=O |  | inactive and 79.6 µM (active) | inactive | inactive |  | 
12 | CCCCCNCCCCC |  | inactive | inactive | inactive |  | 
13 | CO[Si](CCCNCCN)(OC)OC | inactive | inactive |  | inactive |  | 
14 | NC(=O)c1ncn([C@@H]2O[C@H](CO)[C@@H](O)[C@H]2O)n1 | inactive |  | inactive | inactive | inactive | 
15 | CC(=O)CC(=O)N(C)C |  | inactive | inactive | inactive |  | 
16 | CCCCC(CC)COC(=O)c1ccc(C(=O)OCC(CC)CCCC)cc1 (stereo not given) | inactive | inactive |  | inactive |  | 
17 | CC(=O)OCc1ccc2c(c1)OCO2 | 35.7 µM (active) and 31.7 µM (active) | 25.2 µM (active) and 35.6 µM (active) | 2.01 µM (active) and 2.52 µM (active) | inactive | 20.1 µM (active) and 39.9 µM (active) | 
18 | Cc1ncc(CO)c(CO)c1O | inactive |  | inactive | inactive | inactive | 

Row | Structure (SMILES) | Potency [1] | Potency [2] | Potency [3] | Potency [4] | Potency [5] | activity change, negative = inhibition [2]
19 | COC(=O)/C=C\C(=O)OC |  | inactive | inactive | inactive |  | 
20 | OCc1ccc(Cl)cc1Cl |  | inactive | 39.9 µM (active) | inactive |  | 
21 | CCCOC(=O)NCCCN(C)C |  | 63.3 µM (active) and inactive | inactive | inactive |  | 
22 | CC(=O)OCCC(C)C | 79.7 µM (active) | inactive | inactive | inactive | inactive | 
23 | Brc1ccc(Oc2ccc(Br)cc2)cc1 | 12.6 µM (active) and 5.03 µM (active) | 35.6 µM (active) | 22.5 µM (active) and 20 µM (active) |  | inactive | 
24 | COC(=O)CCCCC(=O)OC | inactive | inactive | inactive | inactive | inactive | 
25 | CCCCCCCCCCCCCC(=O)O | inactive | inactive | inactive and 71 µM (active) | inactive | inactive | 
26 | CCCCC(=O)O | inactive | inactive | inactive | inactive | inactive | 
27 | OC[C@H]1O[C@@H](Oc2ccc(O)cc2)[C@H](O)[C@@H](O)[C@@H]1O | inactive | inactive | inactive | inactive | inactive | 
28 | O=[N+]([O-])c1cc(C(F)(F)F)ccc1Cl |  | inactive | inactive | inactive |  | 
29 | N#CCC(=O)O | inactive | inactive | inactive | inactive | inactive | 
30 | CC(C)(C)NC[C@H](O)COc1nsnc1N1CCOCC1 | inactive | inactive |  | inactive |  | 
31 | COC(=O)OC | inactive | inactive | inactive | inactive | inactive | 
32 | Cc1ccc([N+](=O)[O-])cc1N | 35.5 µM (active) and 44.8 µM (active) |  | 11.2 µM (active) and 8.94 µM (active) | inactive |  | 
33 | CCCCCCCCCCCC(=O)N(C)CC(=O)O |  | 38.7 µM (active) | inactive | inactive | inactive | -4.94% [at 10.5 µM] (inactive)
34 | C=CC(C)(C)C | inactive | inactive | 44.8 µM (active) | inactive | inactive | 
35 | O=C1O[C@H]([C@H](O)CO)C(O)=C1O | inactive | inactive | inactive | inactive | inactive | 
36 | O=[N+]([O-])c1ccccc1C(F)(F)F | 6.95 µM (active) and inactive | inactive | inactive | inactive | inactive | 
